Where “and” joins values, the source holds several entries; their conditions need not be identical. Identical values can stand only once. Some compounds were tested as several samples or in several runs, with calls that do not always agree. Calls of active or inactive are those of the source. Rule for the calls: active = hit-call score of the fitted dose curve at least 0.9, where 1 is the maximum; inactive = score below 0.9.
What was measured:
[1] = ATG_M_32_CIS: Attagene CIS-FACTORIAL HepG2 Assay for M32 Transcription Factor (Internal Marker) (AID 2282949); details: HepG2 Attagene cis-factorial M32 reporter, mRNA; actives raise or lower the signal;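 note: background control marker of the multiplexed CIS panel rather than a real target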
Procedure, shortened: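 Fluorescent capillary electrophoresis peaks of HpaI-digested, FAM-labelled RT-PCR reporter products give the signal. Source: transiently transfected human liver HepG2 cells, 24 h after chemical dosing; bidirectional fitting against DMSO.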

[2] = ATG_M_06_CIS: Attagene CIS-FACTORIAL HepG2 Assay for M06 Transcription Factor (Internal Marker) (AID 2282950); details: HepG2 Attagene CIS-FACTORIAL M06 internal marker reporter; actives raise or lower the signal
Procedure, shortened: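 HepG2 cells transiently transfected with cis-regulated multiple reporter transcription units were exposed to chemical for 24 h; reporter mRNA was quantified by RT-PCR, 6-FAM primer labelling, HpaI digestion and capillary electrophoresis, fitted bidirectionally against DMSO.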

[3] = target: Hypoxia-inducible factor 1-alpha (Homo sapiens) (UniProt Q16665); assay: ATG_HIF1a_CIS: Attagene CIS-FACTORIAL HepG2 Assay for human Hypoxia Inducible Factor 1 (HIF1A) (AID 2282951); details: HepG2 Attagene cis-factorial HIF1a reporter transcription; actives raise or lower the signal
Procedure, shortened: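 Measures endogenous transcription-factor activity through cis-regulated reporter mRNA in HepG2. Cells dosed 24 h; transcripts quantified by RT-PCR with 6-FAM-labelled products separated by capillary electrophoresis; DMSO serves as negative control.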

[4] = target: Hepatocyte nuclear factor 6 (Homo sapiens) (UniProt Q9UBC0); assay: ATG_HNF6_CIS: Attagene CIS-FACTORIAL HepG2 Assay for human Hepatocyte Nuclear Factor 6 (HNF6) (AID 2282952); details: HepG2 Attagene cis-factorial HNF6 reporter transcription; actives raise or lower the signal
Procedure, shortened: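 HepG2 cells transiently transfected with cis-element-driven multiple reporter transcription units, dosed 24 h; reporter mRNA quantified by RT-PCR, FAM primer extension, HpaI digestion and capillary electrophoresis; bidirectional fit versus DMSO baseline.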

[5] = ATG_MRE_CIS: Attagene CIS-FACTORIAL HepG2 Assay for human Metal Responsive Element (MRE) (AID 2282954); details: HepG2 MRE cis-reporter transcription, Attagene multiplex; actives raise or lower the signal
Procedure, shortened: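 HepG2 cells transiently transfected with cis-element-driven reporter units; mRNA measured 24 h after dosing. Reporter transcripts quantified by RT-PCR, FAM labelling, HpaI digestion and capillary electrophoresis; bidirectional fit versus DMSO.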

[6] = ATG_PBREM_CIS: Attagene CIS-FACTORIAL HepG2 Assay for human Phenobarbital-responsive Enhancer Module (PBREM) (AID 2282955); details: HepG2 PBREM cis-reporter, Attagene multiplexed transcription; actives raise or lower the signal
Procedure, shortened: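 Fluorescence of labelled reporter cDNA fragments, resolved by capillary electrophoresis, gives mRNA induction in transfected HepG2 cells treated for 24 h; DMSO serves as negative control and baseline.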

[7] = target: Paired box protein Pax-6 (Homo sapiens) (UniProt P26367); assay: ATG_Pax6_CIS: Attagene CIS-FACTORIAL HepG2 Assay for human Paired Box 6 (PAX6) (AID 2282956); details: HepG2 CIS-FACTORIAL PAX6 reporter transcription, RNA readout; actives raise or lower the signal
Procedure, shortened: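 HepG2 cells transiently transfected with cis-promoter-driven multiplexed reporter units sensing endogenous transcription factor activity; 24 h chemical exposure. Reporter mRNA quantified by RT-PCR, 6-FAM labelling, HpaI digestion and capillary electrophoresis; bidirectional fit versus DMSO baseline.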

[8] = ATG_PXRE_CIS: Attagene CIS-FACTORIAL HepG2 Assay for human Pregnane X Receptor Element (PXRE) (AID 2282957); details: HepG2 Attagene CIS-FACTORIAL PXRE reporter, mRNA; actives raise or lower the signal
Procedure, shortened: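 HepG2 cells transiently transfected with cis-regulated multiple reporter transcription units; endogenous factor activity measured as reporter mRNA 24 h after dosing. RT-PCR, fluorescent primer extension, HpaI digestion, capillary electrophoresis; bidirectional fit versus DMSO baseline.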

[9] = ATG_PPRE_CIS: Attagene CIS-FACTORIAL HepG2 Assay for human Peroxisome Proliferator-activated Response Element (PPRE) (AID 2282958); details: HepG2 PPRE cis-element reporter, Attagene transcription factor profiling; actives raise or lower the signal
Procedure, shortened: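 Cells are first transfected transiently with the multiplexed reporter library, then dosed for 24 h. Total RNA is reverse-transcribed, amplified, fluorescently end-labeled and HpaI-cut before capillary electrophoresis; activity is fitted bidirectionally against DMSO controls.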

[10] = ATG_RORE_CIS: Attagene CIS-FACTORIAL HepG2 Assay for human RAR-related Orphan Receptor Element (RORE) (AID 2282959); details: HepG2 Attagene cis-factorial RORE reporter, mRNA; actives raise or lower the signal
Procedure, shortened: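 Cells were HepG2 carrying transfected cis-regulated reporter constructs, dosed for 24 hours. Total RNA was reverse-transcribed and reporter cDNA amplified, fluorescently labeled and sized by capillary electrophoresis. Activity was fitted bidirectionally relative to DMSO.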

[11] = ATG_Sox_CIS: Attagene CIS-FACTORIAL HepG2 Assay for human SRY-box transcription factor (SOX) (AID 2282960); details: HepG2 Attagene cis-factorial SOX reporter, mRNA; actives raise or lower the signal
Procedure, shortened: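 Transient MRTU transfection of HepG2; 24 h compound incubation; TriZol RNA, oligo(dT) RT, PCR, 6-FAM primer extension, HpaI cut, CE. Bidirectional fit, DMSO = baseline.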

[12] = target: Transcription factor Sp1 (Homo sapiens) (UniProt P08047); assay: ATG_Sp1_CIS: Attagene CIS-FACTORIAL HepG2 Assay for human Specificity Protein 1 (Sp1) (AID 2282961); details: HepG2 Sp1 cis-reporter transcription, actives raise or lower the signal
Procedure, shortened: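 Endogenous Sp1 activity was gauged in human liver HepG2 cells bearing transfected reporter units under a cis-regulating promoter. After 24 h dosing, reporter mRNA was quantified by RT-PCR with capillary electrophoresis, and activity fitted bidirectionally versus DMSO.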

[13] = target: Signal transducer and activator of transcription 3 (Homo sapiens) (UniProt P40763); assay: ATG_STAT3_CIS: Attagene CIS-FACTORIAL HepG2 Assay for human Signal Transducer and Activator of Transcription 3 (STAT3) (AID 2282963); details: HepG2, Attagene cis-factorial STAT3 reporter transcription; actives raise or lower the signal
Procedure, shortened: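 HepG2 cells transiently transfected with multiple cis-element-driven reporter units report endogenous transcription factor activity. After 24 h compound exposure, reporter mRNA is measured by RT-PCR, 6-FAM labelling, HpaI digestion and capillary electrophoresis. Fitted bidirectionally versus DMSO.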

[14] = ATG_TA_CIS: Attagene CIS-FACTORIAL HepG2 Assay for human TA Basal Promoter (AID 2282964); details: HepG2 Attagene CIS-factorial TA basal promoter reporter; actives raise or lower the signal
Procedure, shortened: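 HepG2 cells transiently transfected with multiplexed cis-promoter reporter units, dosed 24 h. Reporter mRNA measured by RT-PCR, 6-FAM labelling, HpaI digestion and capillary electrophoresis; bidirectional fit versus DMSO baseline, serving as background control.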

[15] = ATG_TCF_b_cat_CIS: Attagene CIS-FACTORIAL HepG2 Assay for human T-Cell-Factor with beta-catenin (TCF/b-cat) (AID 2282965); details: HepG2 TCF/beta-catenin cis-reporter transcription, actives raise or lower the signal
Procedure, shortened: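 Cells of the HepG2 line carry transiently transfected reporter units whose promoters respond to endogenous factors. Twenty-four hours post-dosing, reporter mRNA induction is measured by fluorescent RT-PCR and capillary electrophoresis, with DMSO as baseline.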

[16] = ATG_TGFb_CIS: Attagene CIS-FACTORIAL HepG2 Assay for human Transforming Growth Factor (TGF) (AID 2282967); details: HepG2 Attagene CIS TGFb reporter, mRNA transcription; actives raise or lower the signal
Procedure, shortened: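 HepG2 cells transiently transfected with cis-promoter-driven multiplexed reporter units; 24 h compound exposure. Reporter mRNA measured by RT-PCR, 6-FAM labeling, HpaI digestion and capillary electrophoresis; bidirectional fit versus DMSO baseline.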

[17] = ATG_VDRE_CIS: Attagene CIS-FACTORIAL HepG2 Assay for human Vitamin D Receptor Element (VDRE) (AID 2282968); details: HepG2 VDRE cis-reporter transcription, actives raise or lower the signal
Procedure, shortened: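 Transiently transfected HepG2 cells carrying cis-regulated reporter transcription units were exposed for 24 h. Reporter mRNA was measured by RT-PCR with fluorescent labelling and capillary electrophoresis, and fitted in both directions against DMSO.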

[18] = target: Heat shock factor protein 1 (Homo sapiens) (UniProt Q00613); assay: ATG_HSE_CIS: Attagene CIS-FACTORIAL HepG2 Assay for human Heat Shock Transcription Factor 1 (HSE) (AID 2282953); details: HepG2 HSE cis-reporter, Attagene RNA transcription; actives raise or lower the signal
Procedure, shortened: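 HepG2 cells transiently transfected with multiple reporter transcription units under cis-regulatory promoter control, measuring endogenous transcription factor activity. After 24 h chemical exposure, reporter mRNA quantified by RT-PCR, fluorescent labelling, HpaI digestion and capillary electrophoresis; bidirectional fit versus DMSO.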

[19] = ATG_SREBP_CIS: Attagene CIS-FACTORIAL HepG2 Assay for human Sterol Regulatory Element Binding (SREBP) (AID 2282962); details: HepG2 Attagene cis-factorial SREBP reporter, mRNA; actives raise or lower the signal
Procedure, shortened: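 HepG2 cells transiently transfected with multiplexed cis-promoter reporter units sensing endogenous transcription factors; reporter mRNA measured 24 h after dosing by RT-PCR, 6-FAM labeling, HpaI digestion and capillary electrophoresis. Bidirectional fit versus DMSO.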

[20] = ATG_TAL_CIS: Attagene CIS-FACTORIAL HepG2 Assay for human TAL Basal Promoter (AID 2282966); details: HepG2 Attagene cis-factorial TAL promoter reporter; actives raise or lower the signal;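 note: background control endpoint measuring basal TAL promoter reporter mRNA not a specific factor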
Procedure, shortened: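 HepG2 cells were transiently transfected with promoter-driven multiplexed reporter units and dosed for 24 h. Reporter mRNA was measured by RT-PCR with capillary electrophoresis fluorescence; bidirectional fits used DMSO as baseline, serving as a background control.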

Sequence of Paired box protein Pax-6 (Homo sapiens) (P26367 whole entry, looked up): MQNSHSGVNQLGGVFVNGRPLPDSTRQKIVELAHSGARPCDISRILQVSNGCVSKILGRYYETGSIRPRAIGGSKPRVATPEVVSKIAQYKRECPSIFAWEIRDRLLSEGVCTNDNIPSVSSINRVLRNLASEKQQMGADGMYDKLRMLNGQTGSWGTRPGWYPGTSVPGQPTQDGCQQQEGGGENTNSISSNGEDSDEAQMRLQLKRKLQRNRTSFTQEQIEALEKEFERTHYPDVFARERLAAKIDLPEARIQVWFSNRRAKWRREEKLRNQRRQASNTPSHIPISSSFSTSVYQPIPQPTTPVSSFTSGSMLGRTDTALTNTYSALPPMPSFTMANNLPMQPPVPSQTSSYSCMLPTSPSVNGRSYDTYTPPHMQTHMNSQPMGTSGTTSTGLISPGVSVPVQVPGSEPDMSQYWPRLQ
Sequence of Signal transducer and activator of transcription 3 (Homo sapiens) (P40763 whole entry, looked up): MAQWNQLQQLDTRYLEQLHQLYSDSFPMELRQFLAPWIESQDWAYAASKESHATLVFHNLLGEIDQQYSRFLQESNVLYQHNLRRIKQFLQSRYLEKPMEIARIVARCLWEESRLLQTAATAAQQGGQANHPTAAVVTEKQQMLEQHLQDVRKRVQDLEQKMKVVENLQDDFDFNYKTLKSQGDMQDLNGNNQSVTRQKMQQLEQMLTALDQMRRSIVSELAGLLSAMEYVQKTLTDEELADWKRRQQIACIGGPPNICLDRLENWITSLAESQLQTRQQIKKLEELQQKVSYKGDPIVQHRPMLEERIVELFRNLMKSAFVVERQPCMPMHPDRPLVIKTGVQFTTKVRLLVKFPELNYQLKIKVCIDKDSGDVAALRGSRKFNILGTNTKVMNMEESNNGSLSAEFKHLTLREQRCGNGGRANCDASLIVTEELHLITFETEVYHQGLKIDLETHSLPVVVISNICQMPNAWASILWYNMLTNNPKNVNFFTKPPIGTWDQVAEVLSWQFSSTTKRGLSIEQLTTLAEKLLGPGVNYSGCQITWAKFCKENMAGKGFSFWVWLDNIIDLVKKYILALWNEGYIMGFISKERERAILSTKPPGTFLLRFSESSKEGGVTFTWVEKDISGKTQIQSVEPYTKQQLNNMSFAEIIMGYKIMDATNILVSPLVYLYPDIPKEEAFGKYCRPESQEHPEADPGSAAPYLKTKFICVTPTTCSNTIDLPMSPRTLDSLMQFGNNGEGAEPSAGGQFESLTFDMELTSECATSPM
Sequence of Hepatocyte nuclear factor 6 (Homo sapiens) (Q9UBC0 whole entry, looked up): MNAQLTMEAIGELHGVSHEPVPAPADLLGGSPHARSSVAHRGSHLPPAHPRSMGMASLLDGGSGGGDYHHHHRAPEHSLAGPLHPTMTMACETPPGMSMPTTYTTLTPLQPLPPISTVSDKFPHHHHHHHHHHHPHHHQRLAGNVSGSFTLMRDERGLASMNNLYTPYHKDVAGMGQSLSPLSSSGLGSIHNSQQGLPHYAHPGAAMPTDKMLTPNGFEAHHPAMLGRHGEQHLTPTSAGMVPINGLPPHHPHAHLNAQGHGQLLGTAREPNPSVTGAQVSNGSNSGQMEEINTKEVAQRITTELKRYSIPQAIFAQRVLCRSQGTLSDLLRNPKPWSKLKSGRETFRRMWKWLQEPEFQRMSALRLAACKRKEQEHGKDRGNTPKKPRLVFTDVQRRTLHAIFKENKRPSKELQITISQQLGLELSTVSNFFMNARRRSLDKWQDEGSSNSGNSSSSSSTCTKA
Sequence of Transcription factor Sp1 (Homo sapiens) (P08047 whole entry, looked up): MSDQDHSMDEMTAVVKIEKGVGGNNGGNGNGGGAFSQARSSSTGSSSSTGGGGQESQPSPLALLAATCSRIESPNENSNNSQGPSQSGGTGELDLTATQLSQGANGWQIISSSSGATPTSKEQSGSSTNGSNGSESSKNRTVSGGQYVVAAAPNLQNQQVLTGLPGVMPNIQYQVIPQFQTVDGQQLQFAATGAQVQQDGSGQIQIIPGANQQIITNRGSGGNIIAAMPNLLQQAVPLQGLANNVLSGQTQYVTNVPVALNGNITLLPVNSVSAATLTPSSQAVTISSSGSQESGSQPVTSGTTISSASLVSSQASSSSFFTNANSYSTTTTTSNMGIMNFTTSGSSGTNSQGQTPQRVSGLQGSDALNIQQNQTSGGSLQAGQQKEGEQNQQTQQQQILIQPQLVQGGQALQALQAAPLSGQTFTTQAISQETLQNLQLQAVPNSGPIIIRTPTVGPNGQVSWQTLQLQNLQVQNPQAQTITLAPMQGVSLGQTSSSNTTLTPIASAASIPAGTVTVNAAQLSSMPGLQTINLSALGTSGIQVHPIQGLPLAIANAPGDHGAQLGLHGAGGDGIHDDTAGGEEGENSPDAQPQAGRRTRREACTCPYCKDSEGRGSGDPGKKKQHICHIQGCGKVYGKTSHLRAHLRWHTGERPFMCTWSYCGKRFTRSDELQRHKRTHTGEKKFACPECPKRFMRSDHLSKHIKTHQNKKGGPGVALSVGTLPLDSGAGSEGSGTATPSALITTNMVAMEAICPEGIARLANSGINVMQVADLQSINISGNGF
Sequence of Hypoxia-inducible factor 1-alpha (Homo sapiens) (Q16665 whole entry, looked up): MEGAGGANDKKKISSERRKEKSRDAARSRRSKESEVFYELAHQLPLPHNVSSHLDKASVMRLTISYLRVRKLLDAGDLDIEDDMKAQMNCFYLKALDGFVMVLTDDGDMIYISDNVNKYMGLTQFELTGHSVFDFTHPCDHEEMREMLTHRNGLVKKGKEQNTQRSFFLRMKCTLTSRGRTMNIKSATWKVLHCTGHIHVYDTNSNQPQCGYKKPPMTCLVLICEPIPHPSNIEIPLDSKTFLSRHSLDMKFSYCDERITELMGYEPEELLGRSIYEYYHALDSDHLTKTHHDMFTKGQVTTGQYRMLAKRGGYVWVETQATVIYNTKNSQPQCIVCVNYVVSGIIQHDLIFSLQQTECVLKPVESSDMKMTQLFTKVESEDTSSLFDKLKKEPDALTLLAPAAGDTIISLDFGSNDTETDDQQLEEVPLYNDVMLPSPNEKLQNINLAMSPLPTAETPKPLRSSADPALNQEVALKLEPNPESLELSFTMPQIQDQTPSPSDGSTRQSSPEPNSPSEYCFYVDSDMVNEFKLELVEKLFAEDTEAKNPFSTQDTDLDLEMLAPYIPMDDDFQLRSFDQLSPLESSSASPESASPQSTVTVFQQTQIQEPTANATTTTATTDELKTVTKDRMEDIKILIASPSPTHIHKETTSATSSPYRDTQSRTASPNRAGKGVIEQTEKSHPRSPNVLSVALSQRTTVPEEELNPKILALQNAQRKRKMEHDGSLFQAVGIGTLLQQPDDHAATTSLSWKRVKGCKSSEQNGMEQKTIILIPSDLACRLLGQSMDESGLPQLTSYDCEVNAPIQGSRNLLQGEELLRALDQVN
Sequence of Heat shock factor protein 1 (Homo sapiens) (Q00613 whole entry, looked up): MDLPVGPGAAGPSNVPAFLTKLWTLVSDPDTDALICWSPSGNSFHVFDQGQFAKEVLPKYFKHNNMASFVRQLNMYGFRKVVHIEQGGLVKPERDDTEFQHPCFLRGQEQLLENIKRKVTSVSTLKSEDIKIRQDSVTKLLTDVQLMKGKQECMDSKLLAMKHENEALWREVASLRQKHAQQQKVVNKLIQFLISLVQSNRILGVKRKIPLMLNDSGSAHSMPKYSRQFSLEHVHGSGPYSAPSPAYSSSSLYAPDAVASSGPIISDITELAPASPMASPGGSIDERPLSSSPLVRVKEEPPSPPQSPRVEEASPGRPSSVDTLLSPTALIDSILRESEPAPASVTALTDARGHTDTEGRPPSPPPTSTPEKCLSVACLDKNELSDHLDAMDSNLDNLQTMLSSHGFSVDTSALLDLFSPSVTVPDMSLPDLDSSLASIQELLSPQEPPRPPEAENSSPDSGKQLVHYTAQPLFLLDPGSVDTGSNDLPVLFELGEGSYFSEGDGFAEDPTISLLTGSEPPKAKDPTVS

Q: With `C=C(c1ccc(C(=O)O)cc1)c1cc2c(cc1C)C(C)(C)CCC2(C)C` as the compound, how does the AC50 [1] read?
A: 32.2 µM (active)

Q: And the outcome [1]?
A: inactive

Q: What about the outcome [2] of the same compound?
A: inactive

Q: And the outcome [3]?
A: inactive

Q: What about the outcome [4] of the same compound?
A: inactive

Q: What about the AC50 [5] of the same compound?
A: 13.8 µM (active) and 23 µM (active)

Q: And the AC50 [6]?
A: 30.3 µM (active)

Q: And the outcome [6]?
A: inactive

Q: What about the AC50 [7] of the same compound?
A: 14.9 µM (active) and 25.3 µM (active)

Q: What about the AC50 [8] of the same compound?
A: 154 nM (active)

Q: What about the outcome [8] of the same compound?
A: inactive

Q: And the AC50 [9]?
A: 9.14 nM (active) and 19.3 nM (active)

Q: What about the AC50 [10] of the same compound?
A: 2.2 µM (active)

Q: What about the outcome [10] of the same compound?
A: inactive

Q: What about the outcome [11] of the same compound?
A: inactive

Q: What about the AC50 [12] of the same compound?
A: 32.9 µM (active)

Q: What about the outcome [12] of the same compound?
A: inactive

Q: And the outcome [13]?
A: inactive

Q: And the AC50 [14]?
A: 11.1 µM (active) and 29.8 µM (active)

Q: And the AC50 [15]?
A: 13.7 µM (active)

Q: What about the outcome [15] of the same compound?
A: inactive

Q: What about the outcome [16] of the same compound?
A: inactive

Q: What about the AC50 [17] of the same compound?
A: 2.11 µM (active)

Q: And the outcome [17]?
A: inactive

Q: With `CCCCCCCCCCCC[N+](C)(C)CCCCCCCCCCCC` as the compound, how does the outcome [1] read?
A: inactive

Q: And the outcome [2]?
A: inactive

Q: What about the outcome [3] of the same compound?
A: inactive

Q: And the outcome [4]?
A: inactive

Q: And the outcome [18]?
A: inactive

Q: What about the AC50 [5] of the same compound?
A: 4.84 µM (active)

Q: And the AC50 [6]?
A: 25.3 µM (active)

Q: What about the outcome [7] of the same compound?
A: inactive

Q: And the outcome [8]?
A: inactive

Q: And the outcome [9]?
A: inactive

Q: What about the AC50 [10] of the same compound?
A: 26.1 µM (active)

Q: And the outcome [11]?
A: inactive

Q: What about the outcome [12] of the same compound?
A: inactive

Q: And the outcome [19]?
A: inactive

Q: What about the outcome [13] of the same compound?
A: inactive

Q: What about the AC50 [14] of the same compound?
A: 26.3 µM (active)

Q: And the AC50 [15]?
A: 25.4 µM (active)

Q: What about the outcome [20] of the same compound?
A: inactive

Q: What about the AC50 [17] of the same compound?
A: 8.42 µM (active)

Q: Which outcome [1] does the source give for `CCc1cccc(CC)c1NC(=O)C(=O)O` here?
A: inactive

Q: And the outcome [2]?
A: inactive

Q: What about the outcome [3] of the same compound?
A: inactive

Q: What about the outcome [4] of the same compound?
A: inactive

Q: And the outcome [18]?
A: inactive

Q: And the outcome [5]?
A: inactive

Q: And the outcome [6]?
A: inactive

Q: What about the outcome [7] of the same compound?
A: inactive

Q: What about the outcome [8] of the same compound?
A: inactive

Q: And the outcome [9]?
A: inactive

Q: What about the outcome [10] of the same compound?
A: inactive

Q: What about the outcome [11] of the same compound?
A: inactive

Q: And the outcome [12]?
A: inactive

Q: And the outcome [19]?
A: inactive

Q: What about the outcome [13] of the same compound?
A: inactive

Q: What about the outcome [14] of the same compound?
A: inactive

Q: What about the outcome [15] of the same compound?
A: inactive

Q: What about the outcome [16] of the same compound?
A: inactive

Q: And the outcome [17]?
A: inactive

Reference: PubChem BioAssay (EPA / NIEHS)
